Among the test systems are SR leukemia; RPMI-8226 leukemia; OVCAR-8 ovarian; OVCAR-5 ovarian; OVCAR-4 ovarian; SK-OV-3 ovarian; IGROV1 ovarian; OVCAR-3 ovarian; HS 578T breast; NCI/ADR-RES ovarian.
Holding throughout (assay): NCI-60 one-dose screen, 48 h (100 = growth as untreated, 0 = no growth, -100 = all killed)
Conditions in all cases: 10 µM unless noted

14 compounds from PubChem BioAssay (NCI) can be followed below.

Compounds without any hit were thinned out: in the full panel of roughly 83,000, 20% have a hit.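 Values shown are percent growth following 48 h exposure of cells in 96-well plates to a single concentration of compound; below 10 was considered active.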 A number with no mark means an inactive call. Activity calls are given as the source filed them.

With `COc1ccc(C/C(C)=C(\c2ccc(O)cc2)c2ccc(OCCN3CCCCC3)cc2)cc1`, the growth was 22.1% in the experiment with SR leukemia; 71.9% with RPMI-8226 leukemia; 90.7% with OVCAR-8 ovarian; 83.2% with OVCAR-5 ovarian; 87.1% in the experiment with OVCAR-4 ovarian; 105% in the experiment on SK-OV-3 ovarian. The growth in the experiment on IGROV1 ovarian is 80.6%; in the experiment with OVCAR-3 ovarian it was 88.9%; in the experiment on HS 578T breast, 86.8%; in the experiment with NCI/ADR-RES ovarian, 90.5%.
As to `CCOC(=O)c1[nH]cc2c1CCc1sc(Nc3ccccn3)nc1-2`, the growth is 56.8% with SR leukemia; 45% in the experiment on RPMI-8226 leukemia; 83.1% in the experiment with OVCAR-8 ovarian; 109% with OVCAR-5 ovarian; 72.7% in the experiment on OVCAR-4 ovarian; 100% in the experiment with SK-OV-3 ovarian. Moreover, the growth was 97.6% in the experiment on IGROV1 ovarian, 82.2% with OVCAR-3 ovarian, 95.6% in the experiment on HS 578T breast and 72.5% in the experiment on NCI/ADR-RES ovarian.
With `Cc1cc(O)c(=O)cc2c1C[C@H]1CC(C)(C)/C=C/C[C@]3(C)Oc4cc(=O)c(O)cc(C)c4C[C@H]3C[C@H](O)[C@@]1(C)O2`, the growth was 12.4% with SR leukemia; 3.46% (active) in the experiment on RPMI-8226 leukemia; 5.84% (active) with OVCAR-8 ovarian; 18.9% in the experiment on OVCAR-5 ovarian; 9.54% (active) with OVCAR-4 ovarian; -5.53% (active) in the experiment on SK-OV-3 ovarian. Moreover, the growth with IGROV1 ovarian was 11.2%; with OVCAR-3 ovarian it was 15.5%; in the experiment with HS 578T breast, 30%; with NCI/ADR-RES ovarian, 0.831% (active).
For `CC(O)CNC(Cc1ccccc1)c1ccc2c(c1)OCO2` (stereo not given), the growth was 101% in the experiment on SR leukemia; 90.3% in the experiment on RPMI-8226 leukemia; 97.1% in the experiment on OVCAR-8 ovarian; 59.6% in the experiment with OVCAR-5 ovarian; 102% in the experiment with OVCAR-4 ovarian; 66.2% in the experiment with SK-OV-3 ovarian. Moreover, the growth in the experiment on IGROV1 ovarian is 101%; in the experiment with OVCAR-3 ovarian it was 98.7%; in the experiment on HS 578T breast, 103%; in the experiment on NCI/ADR-RES ovarian, 94.7%.
`CCCCC#Cc1c(I)n(C2OC(CO[Si](C)(C)C(C)(C)C)C3OC(C)(C)OC32)c(=O)n(C(=O)c2ccccc2)c1=O` (stereo not given): the growth is 5.85% (active) in the experiment on SR leukemia; -55.2% (active) in the experiment with RPMI-8226 leukemia; 48.8% in the experiment on OVCAR-8 ovarian; 87.2% with OVCAR-5 ovarian; 82.6% with OVCAR-4 ovarian; 106% with SK-OV-3 ovarian. The growth in the experiment with IGROV1 ovarian was 27.4%; in the experiment with OVCAR-3 ovarian, -59.7% (active); in the experiment on HS 578T breast, 12%; in the experiment with NCI/ADR-RES ovarian, 74%.
On to `COC12C=C/C(=C(/C(=O)OCc3cncnc3)C(=O)CCCCCCCCC3(OC)C=C/C(=C(/C(=O)OCc4cncnc4)C(=O)CCCCCCCC1)O3)O2`, for which the growth in the experiment with SR leukemia is -36% (active); with RPMI-8226 leukemia it was -20.1% (active); with OVCAR-8 ovarian it was 9.06% (active); in the experiment with OVCAR-5 ovarian, -25.6% (active); with OVCAR-4 ovarian, -4.86% (active); in the experiment with SK-OV-3 ovarian, 36.9%. Also, the growth in the experiment on IGROV1 ovarian is -59.5% (active); in the experiment with OVCAR-3 ovarian, -57.8% (active); in the experiment on HS 578T breast, 26.5%; in the experiment on NCI/ADR-RES ovarian, 8.14% (active).
`COCCn1cc(-c2nc(-c3cn(CCOC)c4ncccc34)cs2)c2cc(F)ccc21`: the growth was 35.3% in the experiment on SR leukemia; 61.3% in the experiment with RPMI-8226 leukemia; 62.4% in the experiment with OVCAR-8 ovarian; 38.8% with OVCAR-5 ovarian; 25.4% in the experiment with OVCAR-4 ovarian; 76.8% in the experiment on SK-OV-3 ovarian. In addition, the growth is 30.1% with IGROV1 ovarian, 17.6% in the experiment with OVCAR-3 ovarian, 70.8% in the experiment with HS 578T breast and 63.8% in the experiment on NCI/ADR-RES ovarian.
Regarding `CN(C)c1ccc([C@@H](C(=O)Nc2cccc([N+](=O)[O-])c2)N(C(=O)c2cc3ccccc3[nH]2)c2cccc([N+](=O)[O-])c2)cc1`, the growth is 97% in the experiment with SR leukemia; 92.6% in the experiment on RPMI-8226 leukemia; 93.3% in the experiment with OVCAR-8 ovarian; 94.7% in the experiment with OVCAR-5 ovarian; 99.4% in the experiment with OVCAR-4 ovarian; 103% in the experiment on SK-OV-3 ovarian. Besides, the growth with IGROV1 ovarian was 103%; in the experiment with OVCAR-3 ovarian it was 111%; in the experiment on HS 578T breast it was 93.5%; in the experiment with NCI/ADR-RES ovarian, 102%.
Regarding `O=C1CCCC1[n+]1ccccc1` (stereo not given), the growth was 127% in the experiment on SR leukemia; 103% in the experiment with RPMI-8226 leukemia; 85.8% in the experiment with OVCAR-8 ovarian; 70.5% in the experiment on OVCAR-5 ovarian; 98% in the experiment on OVCAR-4 ovarian; 80.1% in the experiment on SK-OV-3 ovarian. For the same compound, the growth in the experiment on IGROV1 ovarian is 101%; in the experiment on OVCAR-3 ovarian, 97.8%; in the experiment with HS 578T breast, 114%; in the experiment with NCI/ADR-RES ovarian, 103%.
For `COc1cc([C@@H](CCO)C[C@H](C)c2ccc3ccccc3c2)cc(OC)c1OC`, the growth in the experiment on SR leukemia is 24.5%; in the experiment with RPMI-8226 leukemia, 22.6%; with OVCAR-8 ovarian, 43.5%; in the experiment on OVCAR-5 ovarian it was 70.2%; in the experiment with OVCAR-4 ovarian it was 55.8%; in the experiment on SK-OV-3 ovarian, 33.8%. For the same compound, the growth in the experiment on IGROV1 ovarian was 51.2%; with OVCAR-3 ovarian, 8.71% (active); with HS 578T breast, 22.2%; in the experiment on NCI/ADR-RES ovarian, 16.5%.
With `COc1cc(Cc2cc(OC)c(O)c(OC)c2)cc(OC)c1O`, the growth with SR leukemia was 28%; with RPMI-8226 leukemia, 92.7%; with OVCAR-8 ovarian, 100%; in the experiment on OVCAR-5 ovarian, 112%; in the experiment with OVCAR-4 ovarian, 107%; with SK-OV-3 ovarian it was 98.3%. Moreover, the growth was 91.6% in the experiment on IGROV1 ovarian, 96.2% with OVCAR-3 ovarian, 92.3% in the experiment on HS 578T breast and 52.8% in the experiment on NCI/ADR-RES ovarian.
`C#CCOc1cccc(Nc2ncnc3cc(NC(=O)CCl)ccc23)c1`: the growth in the experiment with SR leukemia is -47.7% (active); in the experiment on RPMI-8226 leukemia it was -43.9% (active); in the experiment on OVCAR-8 ovarian, -30.2% (active); with OVCAR-5 ovarian, -73% (active); in the experiment with OVCAR-4 ovarian, -41% (active); in the experiment with SK-OV-3 ovarian it was -55.8% (active). Besides, the growth was -64.6% (active) in the experiment with IGROV1 ovarian, -76.7% (active) in the experiment on OVCAR-3 ovarian, -1.12% (active) with HS 578T breast and -21.9% (active) with NCI/ADR-RES ovarian.
Regarding `CN(C)CCCC1(c2ccc(F)cc2)OCc2cc(-c3csc4ccccc34)ccc21` (stereo not given), the growth was -8.7% (active) in the experiment on SR leukemia; -40.7% (active) with RPMI-8226 leukemia; -23.2% (active) in the experiment with OVCAR-8 ovarian; 37% in the experiment with OVCAR-5 ovarian; 26.4% with OVCAR-4 ovarian; 81.9% in the experiment on SK-OV-3 ovarian. Moreover, the growth in the experiment with IGROV1 ovarian was -31.1% (active); in the experiment on OVCAR-3 ovarian, -58.2% (active); with HS 578T breast it was 19.3%; in the experiment on NCI/ADR-RES ovarian, 37.9%.
For `O=S(=O)(Nc1cc(Sc2nc3ccccc3s2)c(O)c2ccccc12)c1ccc2ccccc2c1`, the growth with SR leukemia was 100%; with RPMI-8226 leukemia, 88.5%; with OVCAR-8 ovarian it was 75.3%; in the experiment on OVCAR-5 ovarian, 111%; in the experiment on OVCAR-4 ovarian, 77.8%; in the experiment with SK-OV-3 ovarian, 101%. The growth is 101% with IGROV1 ovarian, 82.6% with OVCAR-3 ovarian, 101% in the experiment on HS 578T breast and 86.1% in the experiment on NCI/ADR-RES ovarian.
